Test results taken from PubChem BioAssay (NCATS).
Values joined by “and” are separate entries in the source; they are usually repeats but may differ in a detail not shown here. Identical values can stand only once. Records with an inconclusive call do not appear. For some assays here: Results with a measured potency or affinity are listed apart. Active and inactive are the calls of the source.

Key:
[1] = Ebola virus entry assay, green fluorescence channel
[2] = Ebola virus entry assay, blue channel fluorescence
[3] = qHTS for compounds that reverse cellular toxicity of Amyloid beta (A-beta) peptide in yeast: LOPAC Validation Assay (AID 720559); conditions: yeast expressing A-beta; series mostly up to 46.1 µM;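 further: plate controls were DMSO for no effect and equimolar ferric chloride plus clioquinol rescue for full effect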
Outline: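 Activity is expressed relative to DMSO and an equimolar ferric chloride/clioquinol mix. Compounds were pinned into medium with A-beta-expressing yeast, grown 48 hr at 30 C, then read by absorbance at 600 nm.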

[4] = qHTS for Activators of Parkin Expression: LOPAC Validation Assay (FLuc Reporter) (AID 720573;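 further: 0% = DMSO and 100% = positive control compounds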); conditions: Cell line, PRKN promoter firefly luciferase reporter, vehicle wells = 0, positive control = 100%; series mostly up to 46.1 µM
Outline: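 A neuronal cell line harbouring FLuc and NLuc reporters behind the Parkin promoter was exposed to compounds for 24 h. Firefly luciferase signal, measured after 10 min with detection reagent, was scaled to DMSO and positive-control wells.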

[5] = target: T1, Hexokinase-4 (Homo sapiens) + Glucokinase regulatory protein (Homo sapiens) (UniProt P35557+Q14397); experiment: qHTS assay for inhibitors of recombinant human GCK-GKRP interaction: Diaphorase-coupled assay (AID 743205); conditions: G6PDH/diaphorase resorufin fluorescence; series mostly up to 57.5 µM
Outline: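 Inhibitors of the GCK–GKRP complex relieve GKRP suppression of GCK, detected through a G6PDH–diaphorase cascade reducing resazurin. Human GST-GCK and FLAG-GKRP are used at 10 nM with 5 mM glucose and 0.4 mM ATP.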

[6] = target: T1, Hexokinase-4 (Homo sapiens) + Glucokinase regulatory protein (Homo sapiens); experiment: qHTS assay for inhibitors of recombinant human GCK-GKRP interaction: ADP-Glo assay (AID 743206); conditions: ADP-Glo luminescence, 60 min, 0% = vehicle-only wells with enzyme present; series mostly up to 76.9 µM;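 further: plate controls were DMSO plus enzyme for no effect and no enzyme for full effect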
Outline: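 Pin-transferred compounds meet a 15 nM GST-GCK/15 nM FLAG-GKRP/2 uM S6P mix (dispense concentrations). ATP is then added to 0.4 mM final with 5 mM glucose, and the reaction runs 60 min at room temperature. ADP is quantified luminescently.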

[7] = target: T1, Hexokinase-4 (Homo sapiens) + Glucokinase regulatory protein (Homo sapiens); experiment: qHTS assay for inhibitors of recombinant human GCK-GKRP interaction: HTRF assay (AID 743207); conditions: recombinant GCK-GKRP HTRF binding, 60 min; series mostly up to 57.5 µM;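 further: 0% = DMSO with GCK present and -100% = DMSO wells lacking GCK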
Outline: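 Steps: dispense GCK–GKRP complex (5 nM each, GST- and FLAG-tagged) with 2 uM S6P; pin in compounds; add XL665/Eu-cryptate-labelled antibodies; incubate 60 min at room temperature; read time-resolved FRET at 665 and 615 nm.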

[8] = qHTS Assay for Identifying Gametocytocidal Compounds (AID 743244);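 further: on the % scale 0 is the no-effect control and ±100 the full control effect; actives lower the fluorescent signal which means gametocytes are killed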; conditions: P. falciparum 3D7 stage III-V gametocytes, alamarBlue, 72 h; max response: stronger effect = lower value
Outline: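 A resazurin-based viability read-out was applied to mature P. falciparum gametocytes: 72 h compound treatment, then 24 h dye incubation, with falling fluorescence signalling gametocytocidal effect.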

[9] = qHTS profiling of the MIPE4 collection as inhibitors of Plasmodium falciparum (3D7) proliferation (AID 743344; call rule not given here;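 further: scaled between DMSO vehicle wells and 0.29 µM artemisinin as full inhibition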); conditions: P. falciparum 3D7 in erythrocytes, SYBR Green DNA fluorescence, 72 h; at 28.5 µM (top of the series) unless noted
Outline: (§1)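 Parasite DNA was quantified by SYBR Green I fluorescence (ex 485, em 535 nm) after overnight lysis in saponin/Triton buffer at room temperature. Cultures at 0.3% parasitemia and 2.5% hematocrit were first exposed to compound for 72 h at 37 C; signals were normalised to artemisinin (0.29 uM) and vehicle wells.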

[10] = qHTS profiling of the MIPE4 collection as inhibitors of Plasmodium falciparum (DD2) proliferation (AID 743345; call rule not given here); conditions: P. falciparum Dd2 in erythrocytes, SYBR Green DNA, 72 h; at 28.5 µM (top of the series) unless noted
Outline: as §1

[11] = qHTS profiling of the MIPE4 collection as inhibitors of Plasmodium falciparum (DD2) proliferation (Rep 2) (AID 743346; call rule not given here); conditions: P. falciparum Dd2 in erythrocytes, SYBR Green DNA, 72 h; at 28.5 µM (top of the series) unless noted
Outline: as §1

[12] = qHTS profiling of the MIPE4 collection as inhibitors of Plasmodium falciparum (HB3) proliferation (AID 743347; call rule not given here;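 further: plate controls were DMSO vehicle wells for no effect and artemisinin wells for full effect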); conditions: P. falciparum HB3 in erythrocytes, SYBR Green DNA, 72 h; at 28.5 µM (top of the series) unless noted
Outline: as §1

[13] = qHTS assay for small molecule antagonists of the retinoid-related orphan receptor gamma (ROR-gamma) signaling pathway - cell viability counter screen (AID 720652; active means well fitted curve in the direction sought with a large enough effect in the repeat runs; an effect the other way counts as inactive or inconclusive;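 further: potency means the concentration at half of the fitted maximal effect; compound exposure lasted 16 hr before ATP read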); conditions: RORgamma reporter cell line viability counter screen; series mostly up to 92.2 µM
Outline: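 ATP-based viability readout in the ROR-gamma reporter CHO cells after 16 hr compound exposure under doxycycline induction.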

[14] = qHTS assay for small molecule agonists of the antioxidant response element (ARE) signaling pathway measured by Nrf2-dependant transcriptional activity - cell viability counter screen (AID 720653; active means well fitted curve in the direction sought with a large enough effect in the repeat runs; an effect the other way counts as inactive or inconclusive; further: on the % scale 0 is the no-effect control and ±100 the full control effect); conditions: ARE-bla HepG2 viability, CellTiter-Glo ATP luminescence, 16 h; max response: stronger effect = lower value
Outline: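 ARE-bla HepG2 cells treated with compounds for 16 h at 37C; this counter screen measures viability as intracellular ATP by CellTiter-Glo luminescence after 30 min at room temperature.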
Wherever efficacy is given: 0% is about no effect.

T1 sequence (P35557 whole entry, looked up): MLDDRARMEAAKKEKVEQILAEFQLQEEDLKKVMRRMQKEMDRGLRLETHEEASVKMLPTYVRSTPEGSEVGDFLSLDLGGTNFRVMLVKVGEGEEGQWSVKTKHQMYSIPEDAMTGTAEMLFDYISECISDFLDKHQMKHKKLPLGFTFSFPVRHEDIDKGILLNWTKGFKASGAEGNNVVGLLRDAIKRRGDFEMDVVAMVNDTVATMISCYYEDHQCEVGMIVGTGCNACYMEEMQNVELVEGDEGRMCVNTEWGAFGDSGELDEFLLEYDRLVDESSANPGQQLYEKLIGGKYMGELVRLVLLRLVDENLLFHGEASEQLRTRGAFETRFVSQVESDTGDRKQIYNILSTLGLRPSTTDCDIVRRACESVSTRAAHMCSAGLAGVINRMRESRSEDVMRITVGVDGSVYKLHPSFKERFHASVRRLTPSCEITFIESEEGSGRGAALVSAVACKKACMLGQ
T1 sequence (Q14397 whole entry, looked up): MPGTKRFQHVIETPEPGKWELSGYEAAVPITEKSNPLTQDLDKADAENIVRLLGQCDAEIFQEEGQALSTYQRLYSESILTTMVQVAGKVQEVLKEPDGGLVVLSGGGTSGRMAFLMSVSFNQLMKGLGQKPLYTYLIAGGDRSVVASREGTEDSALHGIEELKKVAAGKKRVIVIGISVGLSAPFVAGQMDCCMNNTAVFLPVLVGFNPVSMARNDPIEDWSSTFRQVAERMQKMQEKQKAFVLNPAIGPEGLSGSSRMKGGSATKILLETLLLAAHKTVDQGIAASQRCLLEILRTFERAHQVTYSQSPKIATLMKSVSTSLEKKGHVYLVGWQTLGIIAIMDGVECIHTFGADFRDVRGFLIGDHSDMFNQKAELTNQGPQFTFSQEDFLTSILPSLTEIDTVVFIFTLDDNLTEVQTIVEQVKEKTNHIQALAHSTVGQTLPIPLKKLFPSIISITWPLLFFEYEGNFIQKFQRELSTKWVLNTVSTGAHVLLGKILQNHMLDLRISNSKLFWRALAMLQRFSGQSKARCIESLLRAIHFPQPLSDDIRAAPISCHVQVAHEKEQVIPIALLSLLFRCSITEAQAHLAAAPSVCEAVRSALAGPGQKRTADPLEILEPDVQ

Which results are given for `Nc1cccc2c1CN(C1CCC(=O)NC1=O)C2=O` (stereo not given)?
efficacy [1]: 15.2% (inactive); outcome [2]: inactive

For `COc1ccc(C(CN(C)C)C2(O)CCCCC2)cc1` (stereo not given), which outcome [3] is on record?
Its outcome is “inactive”.

And the outcome [4]?
The outcome was “inactive”.

And the outcome [5]?
The outcome was “inactive”.

What about the outcome [6] of the same compound?
The outcome was “inactive”.

And the outcome [7]?
Its outcome is “inactive”.

What about the max response [8] of the same compound?
Its max response is 4.64% (inactive) and 5.5% (inactive).

And the parasite growth, % of DMSO control [9]?
Its parasite growth, % of DMSO control is 21.1%.

What about the parasite growth remaining, % of DMSO control (lower = more inhibition) [10] of the same compound?
Its parasite growth remaining, % of DMSO control (lower = more inhibition) is 58.9%.

What about the parasite growth, % of control (lower = inhibition) [11] of the same compound?
Its parasite growth, % of control (lower = inhibition) is 42.9%.

What about the growth, % of control [12] of the same compound?
The growth, % of control was 60.2%.

And the efficacy [1]?
Its efficacy is 55.6% (inactive).

What about the outcome [2] of the same compound?
Its outcome is “inactive”.

Which results are given for `CC(COc1ccccc1)N(CCCl)Cc1ccccc1` (stereo not given)?
Potency [13]: 42.2 µM (active); max response [14]: -12.5% (inactive); max response [8]: 3.46% (inactive); growth, % of control [12]: 91.2%; efficacy [1]: 44% (inactive); outcome [2]: inactive
